Data published in PubChem BioAssay (NCATS).
Results filed as inconclusive are left out. The source made the active and inactive calls. Unless noted, the call rests on the fitted dose curve.

How the values were obtained:
[1] = qHTS for Inhibitors of the Functional Ribonucleoprotein Complex (vRNP) of Lassa (LASV) Arenavirus: LASV Primary Screen - GLuc reporter signal (AID 1347082; calls by dose curve; tested in HEK293 reporter line; further: on the % scale 0 is the no-effect control and ±100 the full control effect; nearly all actives have a fitted effect of over 60% in size)
[2] = qHTS for Inhibitors of the Functional Ribonucleoprotein Complex (vRNP) of Lassa (LASV) Arenavirus: Viability assay - alamar blue signal for LASV Primary Screen (AID 1347083; calls by dose curve; tested in HEK293 reporter line; further: nearly all actives have a fitted effect of over 80% in size; further: potency means the concentration at half of the fitted maximal effect)
[3] = biological target: Nucleoprotein (Lymphocytic choriomeningitis virus (strain Armstrong)) (UniProt P09992); test: qHTS for Inhibitors of the Functional Ribonucleoprotein Complex (vRNP) of Lymphocytic Choriomeningitis Arenaviruses (LCMV): LCMV Primary Screen - GLuc reporter signal (AID 1347086); further: nearly all actives have a fitted effect of over 70% in size; further: potency means the concentration at half of the fitted maximal effect; on activity change, negative = inhibition: on the % scale 0 is the no-effect control and ±100 the full control effect
Nucleoprotein (Lymphocytic choriomeningitis virus (strain Armstrong)), sequence (P09992 whole entry, looked up): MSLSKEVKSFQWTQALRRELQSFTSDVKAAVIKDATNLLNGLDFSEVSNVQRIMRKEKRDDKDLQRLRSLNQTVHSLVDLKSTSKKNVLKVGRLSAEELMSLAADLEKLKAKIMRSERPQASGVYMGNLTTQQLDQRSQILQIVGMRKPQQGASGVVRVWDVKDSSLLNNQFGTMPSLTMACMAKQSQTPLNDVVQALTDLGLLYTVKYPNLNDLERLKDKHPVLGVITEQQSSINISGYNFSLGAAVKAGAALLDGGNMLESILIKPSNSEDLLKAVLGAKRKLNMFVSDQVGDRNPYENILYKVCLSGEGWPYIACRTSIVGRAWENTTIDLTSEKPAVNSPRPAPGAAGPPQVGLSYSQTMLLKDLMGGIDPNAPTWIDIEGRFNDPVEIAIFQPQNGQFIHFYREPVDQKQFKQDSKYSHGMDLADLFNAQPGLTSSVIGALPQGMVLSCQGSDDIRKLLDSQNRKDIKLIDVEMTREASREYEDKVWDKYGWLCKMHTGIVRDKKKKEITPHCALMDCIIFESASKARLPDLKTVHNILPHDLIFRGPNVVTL

[4] = Primary qHTS for inhibitors of SARS-S pseudo-typed particle cell entry (AID 1479145); further: on the % scale 0 is the no-effect control and ±100 the full control effect; nearly all actives have a fitted effect of over 45% in size
[5] = Primary qHTS for Huh7 cytotoxicity: counterscreen for inhibitors of MERS-S pseudotyped particle cell entry (AID 1479147); details: outcome: dose series up to 57.1 µM unless noted
[6] = Primary qHTS for Vero E6 cytotoxicity: counterscreen for inhibitors of SARS-S pseudo-typed particle cell entry (AID 1479150); details: outcome: dose series up to 57.1 µM unless noted
[7] = Cytotoxicity counterscreen for inhibitors of SARS-CoV-2 cell entry (AID 1645845); further: nearly all actives have a fitted effect of over 50% in size
Method in brief: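 HEK293-ACE2 cells (Expi293F stably expressing human ACE2) seeded overnight, then compound for 1 h plus 48 h at 37C. Viability as ATP content by luminescence; normalized to wells with cells and media-only wells.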

CRL-7250 = normal cell line; test: qHTS assay to identify novel small-molecules to repurpose for Merkel cell carcinoma treatment (AID 1296009; active means well fitted inhibition curve with a large enough effect; further: nearly all actives have a fitted effect of over 60% in size); details: MCC and control cell lines, CellTiter-Glo viability, 72 h; series mostly up to 92 µM
Method in brief: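 Cells were incubated with compound for 72 hr at 37 degree celsius before CellTiter-Glo addition. Luminescence was normalized with no-cell wells as full cytotoxicity and DMSO as baseline.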

[8] = qHTS profiling of the MIPE4 collection as inhibitors of Plasmodium falciparum (DD2) proliferation (AID 743345; call rule not given here); details: P. falciparum Dd2 in erythrocytes, SYBR Green DNA, 72 h; at 28.5 µM (top of the series) unless noted
Method in brief: (§1)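 Erythrocytes infected with P. falciparum (0.3% parasitemia, 2.5% hematocrit) incubated with compounds 72 h at 37 C, 5% CO2. Lysis with saponin/Triton buffer containing SYBR Green I, overnight at room temperature in the dark; DNA fluorescence (485/535 nm) normalised to 0.29 uM artemisinin and DMSO.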

[9] = qHTS for Inhibitors of the Functional Ribonucleoprotein Complex (vRNP) of Lymphocytic Choriomeningitis Arenaviruses (LCMV): Viability assay - alamar blue signal for LCMV Primary Screen (AID 1347085; calls by dose curve; tested in HEK293 reporter line; further: nearly all actives have a fitted effect of over 80% in size; further: potency means the concentration at half of the fitted maximal effect)
[10] = Primary qHTS to identify inhibitors of SARS-CoV-2 cell entry (AID 1645846); details: activity change, negative = inhibition: at 57.1 µM (top of the series) unless noted; further: nearly all actives have a fitted effect of over 45% in size; further: potency means the concentration at half of the fitted maximal effect
Method in brief: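 HEK293-ACE2 (Expi293F, stable hACE2), 1500 cells/well, o/n 37C; cpd 23 nL pin, 1 h; MLV-PP w/ SARS-CoV-2-S (Wuhan-Hu-1, Δ19 C-term); 48 h 37C; Bright-Glo luminescence; normalized vs S-PP and bald PP.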

[11] = qHTS profiling of the MIPE4 collection as inhibitors of Plasmodium falciparum (3D7) proliferation (AID 743344; call rule not given here;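 further: scaled between DMSO vehicle wells and 0.29 µM artemisinin as full inhibition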); details: P. falciparum 3D7 in erythrocytes, SYBR Green DNA fluorescence, 72 h; at 28.5 µM (top of the series) unless noted
Method in brief: as §1

[12] = qHTS profiling of the MIPE4 collection as inhibitors of Plasmodium falciparum (DD2) proliferation (Rep 2) (AID 743346; call rule not given here); details: P. falciparum Dd2 in erythrocytes, SYBR Green DNA, 72 h; at 28.5 µM (top of the series) unless noted
Method in brief: as §1

[13] = qHTS profiling of the MIPE4 collection as inhibitors of Plasmodium falciparum (HB3) proliferation (AID 743347; call rule not given here;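 further: plate controls were DMSO vehicle wells for no effect and artemisinin wells for full effect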); details: P. falciparum HB3 in erythrocytes, SYBR Green DNA, 72 h; at 28.5 µM (top of the series) unless noted
Method in brief: as §1

N#Cc1c(N(CC(=O)O)CC(=O)O)sc(C(=O)O)c1CC(=O)O
inactive: Potency [1] | Potency [2] | Potency [3] | activity change, negative = inhibition [4] -19.2% [at 0.573 µM] | outcome [5] inactive [at 0.573 µM] | outcome [6] inactive [at 0.573 µM] | outcome [7] inactive [at 0.702 µM] | Potency (CRL-7250)

OC[C@H]1OC(O)C[C@@H](O)[C@H]1O (stereo partly specified)
inactive: Potency [1] | Potency [2] | Potency [9] | Potency [3] | Potency [7] | Potency (CRL-7250)
88.2%: parasite growth remaining, % of DMSO control (lower = more inhibition) [8]
-3.07%: activity change, negative = inhibition [10]

COc1ccc2c(OCc3nnc4ccc(-c5ccccc5)nn34)ccnc2c1
inactive: Potency [1] | Potency [2] | Potency [9] | Potency [3] | Potency [7] | Potency (CRL-7250)
-13.2%: activity change, negative = inhibition [10]

COc1ccc2cc(-c3nc(-c4ccc(S(C)=O)cc4)[nH]c3-c3ccncc3)ccc2c1 (stereo unspecified)
active: Potency [2] 24.3 µM | Potency [9] 4.85 µM | Potency [3] 17.2 µM | Potency [10] 31.6 µM
inactive: Potency [1] | Potency (CRL-7250)

CC=CCC=CCCC(=O)[C@H]1O[C@@H]1C(N)=O
inactive: Potency [1] | Potency [2] | Potency [9] | Potency [3] | Potency (CRL-7250)
65.1%: parasite growth, % of DMSO control [11]
71.3%: growth, % of control [13]
60%: parasite growth, % of control (lower = inhibition) [12]
87.5%: parasite growth remaining, % of DMSO control (lower = more inhibition) [8]

CCCCCCCCCCCCCCCC(=O)O[C@H]1[C@@H](O)[C@@H](O)[C@@H]([C@H](NC(=O)[C@@H]2C[C@@H](CCC)CN2C)[C@H](C)Cl)O[C@@H]1SC
inactive: Potency [1] | Potency [2] | Potency [9] | Potency [3] | Potency [7] | Potency [10] | Potency (CRL-7250)
81.5%: growth, % of control [13]
